# Source: PubChem (Johns Hopkins Ion Channel Center)
# Rows were chosen to be rich in hits. Some 1.6% of all compounds tested hit in one or more screens of this group.
# KCNQ2 enhance: potentiators of rat KCNQ2 potassium channel | Potassium voltage-gated channel subfamily KQT member 2 (Rattus norvegicus), O88943 | CHO-K1 KCNQ2, FluxOR thallium flux fluorescence; active compounds read high | B-score at 10 µM | hit rate 0.54% among 310,000 | AID 2239, 2010;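 active = fluorescence ratio B-score at least 3 SD of library B-scores, with initial fluorescence B-score within 3 of them, cut at about 5.3 in these data; same plate scores as AID 2156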;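 also: B-score of peak minus minimum over baseline fluorescence ratio after K+ and Tl+ stimulus; positive B-score means potentiation of KCNQ2 with more thallium influx and brighter signal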
# Target sequence (O88943 whole entry, looked up): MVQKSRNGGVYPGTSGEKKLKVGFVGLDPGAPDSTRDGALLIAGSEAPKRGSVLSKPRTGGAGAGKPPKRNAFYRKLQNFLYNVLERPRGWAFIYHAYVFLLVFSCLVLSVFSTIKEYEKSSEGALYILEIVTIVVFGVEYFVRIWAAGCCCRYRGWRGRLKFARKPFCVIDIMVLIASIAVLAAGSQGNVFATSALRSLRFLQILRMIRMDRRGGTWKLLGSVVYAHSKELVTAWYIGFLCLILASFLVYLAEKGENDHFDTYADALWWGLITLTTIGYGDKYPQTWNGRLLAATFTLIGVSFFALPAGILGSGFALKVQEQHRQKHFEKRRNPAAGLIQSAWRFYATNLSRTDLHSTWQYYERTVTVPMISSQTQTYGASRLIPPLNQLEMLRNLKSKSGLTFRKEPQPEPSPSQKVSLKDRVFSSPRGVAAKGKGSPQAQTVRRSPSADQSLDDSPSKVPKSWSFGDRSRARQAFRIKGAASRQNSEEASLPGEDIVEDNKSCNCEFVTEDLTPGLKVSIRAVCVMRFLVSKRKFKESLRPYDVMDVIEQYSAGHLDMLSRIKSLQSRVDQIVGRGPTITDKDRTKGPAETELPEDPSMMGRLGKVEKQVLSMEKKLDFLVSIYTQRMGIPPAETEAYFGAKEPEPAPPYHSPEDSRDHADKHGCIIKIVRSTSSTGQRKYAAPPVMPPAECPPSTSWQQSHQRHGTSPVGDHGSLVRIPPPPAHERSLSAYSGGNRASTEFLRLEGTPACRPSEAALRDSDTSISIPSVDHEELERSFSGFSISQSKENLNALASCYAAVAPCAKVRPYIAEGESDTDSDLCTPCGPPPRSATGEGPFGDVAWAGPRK
# KCNQ2 block: rat KCNQ2 potassium channel inhibitors, primary screen, cell-based, CHO-K1, FluxOR thallium flux, B-score | Potassium voltage-gated channel subfamily KQT member 2 (Rattus norvegicus), O88943 | 20 min; active compounds read low | B-score at 10 µM | hit rate 1.1% among 310,000;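 active = fluorescence ratio B-score at most minus 3 library SDs, with starting brightness B-score within 2 library SDs, cut at about -5.5 in these data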
# Numbers without * were called inactive; i = inactive; / = no result shown.
SMILES,KCNQ2 enhance,KCNQ2 block
O=C(CSc1nc(O)cc(=O)[nH]1)N1CCCc2ccccc21,0.47,i
COc1cccc(CN2CCCC(C(=O)c3ccc4c(c3)OCO4)C2)c1O (centres undefined),/,i
CCOC(=O)c1c(N)sc(N)c1C(=O)OCC,9.73*,i
O=C(Nc1cccc2ccccc12)N1N=CCC1c1ccccc1 (centres undefined),/,i
C=CCOc1ccc(CNc2ccc(NC(=O)CCC)cc2)cc1OCC,1.72,i
c1ccc(CN2CCN(CCOCCOc3ccc4c(c3)CCC4)CC2)cc1,1.79,i
Cc1cc(C)c(C#N)c(SC(F)F)n1,1.51,i
CC(=O)c1ccc(N(C(=O)Cc2c[nH]c3ccccc23)C(C(=O)NC2CCCCC2)c2cccs2)cc1 (centres undefined),/,i
S=C(Nc1ccccc1)Nc1nccs1,6.55*,i
CCN(CC)C(=O)/C(=C\c1ccc(Br)cc1)NC(=O)c1ccccc1OC,-7.25,-7.25*
COc1ccccc1CCN1CCCC(CN(C)C(=O)c2ccoc2)C1 (centres undefined),0.24,i
Cc1ccc(NC(=O)CC2Oc3ccccc3NC2=O)c(C)c1 (centres undefined),0.28,i
O=C(/C=C/c1cccc(F)c1)N(c1ccccn1)C1CCCCC1,/,i
O=C(NCc1ccc2c(c1)OCO2)c1ccc2c(c1)N(Cc1c(F)cccc1Cl)C(=O)CS2,8.68*,i
CCC(C)NC(=O)c1ccc(NC(=O)C2=C(C)OCCS2)cc1 (centres undefined),/,i
Cc1ccc(S(=O)(=O)NC(C(=O)OCC(=O)NC(=O)c2cccn2C)C(C)C)cc1 (centres undefined),0.09,i
CC[C@@H]1CC=C[C@H]2[C@H]1C(=O)N(Cc1ccccc1)[C@H]2c1ccc2ccccc2c1,-5.65,-5.65*
COc1ccccc1CNC(=O)c1nn(C)c2c1CS(=O)(=O)c1ccccc1-2,/,i
Cc1ccc(Sc2nc(C)c([N+](=O)[O-])c(C)c2C#N)cc1,/,i
CCOC(=O)C1=C(c2ccccc2)NC(N)=NC1c1ccc(OCc2ccc(Cl)cc2)c(OC)c1 (centres undefined),-6.17,-6.17*
CCS(=O)(=O)N1CCC(C(=O)NCc2cccc(OC)c2)CC1,0.09,i
CCC(C)(C)NC(=O)C(c1ccc(C)cc1)N(CC1CCCO1)C(=O)CNC(=O)c1cccs1 (centres undefined),-5.81,-5.81*
CCC(C)c1ccc(NC(=O)CN(C)CC(=O)Nc2cccc(OC)c2)cc1 (centres undefined),1.21,i
CCc1ccc(Nc2cc(C)nc3ncnn23)cc1,1.43,i
N#Cc1cc(-c2ccc(Cl)cc2)cnc1Sc1ccccc1,/,i
SMILES,KCNQ2 enhance,KCNQ2 block
COc1ccc(N2CCN(C(=O)c3oc4ccccc4c3NC(=O)Cc3ccc(OC)c(OC)c3)CC2)cc1,/,i
CCOC(=O)c1cc(C#N)c(Oc2ccccc2OC)nc1-c1ccccc1,/,i
O=C(c1cc([N+](=O)[O-])ccc1Cl)N1CCN(c2ccc([N+](=O)[O-])cc2)CC1,-6.87,-6.87*
O=[N+]([O-])c1cc(Cl)ccc1N1CCN(c2cccc(C(F)(F)F)c2)CC1,-6.15,-6.15*
O=C1CN(C(=O)COC(=O)CCSc2ccccc2Cl)c2ccccc2N1,/,i
CC(C)OC(=O)/C(=C\c1ccccc1)NC(=O)c1ccccc1,-5.6,-5.6*
COc1cccc(-n2nnnc2SCC(=O)Nc2ccc(OC)cc2OC)c1,0.74,i
Cc1ccc2nccc(C(=O)N3CCCC(N4CCN(c5ccc(F)cc5)CC4)C3)c2c1 (centres undefined),-6.54,-6.54*
O=C(CCCCCCCC(=O)c1ccccc1)c1ccccc1,-6.24,-6.24*
COc1ccc(C(CNC(=O)c2oc3ccc(Br)cc3c2C)N2CCCCC2)cc1 (centres undefined),-6.22,-6.22*
Cc1ccc(C(=O)CC(=O)c2ccccc2)cc1,1.34,i
OC(CNCc1ccccc1F)(c1ccc(F)cc1)c1ccc(F)cc1,/,i
COc1cc(NC(=O)c2cc(-c3ccccc3)on2)cc(OC)c1OC,/,i
CCN(c1cccc(C)c1)c1nc2ccsc2c(=O)s1,0.92,i
Cc1ccc(C(C)C)c(OCCN)c1,0.89,i
Cc1ccc(NC(=O)C(OC(=O)c2cc(C)oc2C)c2ccccc2)cc1 (centres undefined),/,i
CCN(CC)CCNc1ncnc2c1sc1nc(N3CCCC3)c3c(c12)CC(C)(C)OC3,5.84*,i
COc1ccc(CCNC(=O)C2CC2)cc1OC,/,i
C=C(C)C1CCC(C)=C1COC(=O)Nc1ccccc1 (centres undefined),-5.89,-5.89*
CCOCc1c(C(=O)OCC(=O)Nc2ccc(C)c(S(=O)(=O)N(C)C)c2)oc2ccccc12,/,i
S=C(NCc1ccccc1)Nc1cccc2ccccc12,1.55,i
Nc1ccccc1C(=O)NCC1(c2ccccc2)CCCC1,/,i
c1ccc(Cn2c(CNc3nc4ccccc4n3CCN3CCCCC3)nc3ccccc32)cc1,-7.29,-7.29*
O=C(NCc1cn2ccsc2n1)c1cccc(C(F)(F)F)c1,/,i
Cc1ccc(C)c(S(=O)(=O)NCC(c2ccco2)N2CCc3ccccc3C2)c1 (centres undefined),/,i
SMILES,KCNQ2 enhance,KCNQ2 block
COc1ccc(Br)cc1S(=O)(=O)N1CCOCC1,1.96,i
CS(=O)(=O)N1CCC(Oc2ccccc2C(=O)NCCCc2cccnc2)CC1,/,i
CCCCN(CCCC)C(=S)NC(=O)c1ccccc1Cl,19.1*,i
COc1ccccc1C(=O)NNC(=O)c1ccc(F)cc1,/,i
CCC(c1nnc(SCc2nc3ccccc3s2)n1Cc1ccccc1)N(C)C (centres undefined),-6.34,-6.34*
CCN(CC)C(=O)/C(=C/c1ccc2c(c1)OCO2)NC(=O)c1ccc(Br)cc1,-5.89,-5.89*
O=S(=O)(NC1c2cccc3cccc(c23)C1Sc1ncccn1)c1ccc(Cl)cc1 (centres undefined),-6.31,-6.31*
C/C(=C\C(=O)O)C12CC3CC(CC(C3)C1)C2,0.02,i
CCCCCNCc1cccc(Br)c1,3.75,i
CC1CCCC(C)N1C(=O)Cn1nnc(-c2ccc([N+](=O)[O-])cc2)n1 (centres undefined),/,i
COc1cc(OC)cc(C(=O)Nc2nc(CC(=O)NCc3ccccc3OC)cs2)c1,-6.58,-6.58*
Cc1cc(C)n(CC(O)COc2ccccc2C(=O)Nc2ccccc2)n1 (centres undefined),-6.64,-6.64*
CCCCN(c1ccccc1)S(=O)(=O)N(C)C,/,i
COc1ccc(CN2CCN(C(=O)CC(C)C)CC2)cc1Br,/,i
Cn1c2ccccc2c2cc(/C=N/NC(=O)c3cc(O)cc(O)c3)ccc21,/,i
O=S(=O)(CCC1CCCCN1)c1ccccc1 (centres undefined),/,i
